Results: ChEMBL document CHEMBL1961873, “Compounds: GSK PKIS; Assays: Nanosyn kinase panel” (2012)

target: Cyclin-dependent kinase 1 (Homo sapiens) (UniProt P06493); conditions: at 1 µM;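 note: mean percent inhibition of the CDK1/cyclin B complex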
Sequence (P06493 whole entry, looked up): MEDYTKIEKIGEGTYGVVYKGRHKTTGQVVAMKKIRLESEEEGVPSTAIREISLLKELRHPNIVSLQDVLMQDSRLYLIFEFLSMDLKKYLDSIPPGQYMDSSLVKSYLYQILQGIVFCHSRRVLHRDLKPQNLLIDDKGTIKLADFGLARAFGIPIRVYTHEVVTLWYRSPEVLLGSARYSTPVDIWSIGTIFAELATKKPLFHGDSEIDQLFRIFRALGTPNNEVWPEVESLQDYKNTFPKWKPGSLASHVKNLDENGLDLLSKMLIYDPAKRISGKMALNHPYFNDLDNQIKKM

| SMILES | inhibition [%] |
| --- | --- |
| COc1cc(/C=N/Nc2ncnc3[nH]ncc23)ccc1O | 15.8 |
| COc1cc(Nc2nccc(Nc3ccc4c(C)n[nH]c4c3)n2)cc(OC)c1OC | 3.05 |
| COc1cc2c(cc1Nc1nc(Nc3ccsc3C(N)=O)c3cc[nH]c3n1)N(C(=O)CN(C)C)CCC2(C)C | 6.04 |
| CCn1c(-c2nonc2N)nc2c(C#CC(C)(C)O)nc(OC[C@H](N)c3ccccc3)cc21 | 0.95 |
| COC(=O)Nc1nc2ccc(S(=O)(=O)c3ccc(NC(=O)Nc4cc(C(F)(F)F)ccc4F)cc3)cc2[nH]1 | 2.29 |
| N#Cc1c(NC(=O)c2ccc(F)cc2)sc2c1CCCC2 | -0.31 |
| CCn1c(-c2nonc2N)nc2c(C#CC(C)(C)O)ncc(OC3CCNCC3)c21 | 2.34 |
| CCn1c(-c2nonc2N)nc2cnc(Oc3cccc(NC(=O)c4ccc(N(C)C)cc4)c3)cc21 | 0.67 |
| Fc1cccc(COc2ccc(Nc3ncnc4sc(-c5ccco5)cc34)cc2Cl)c1 | 1.41 |
| O=S(=O)(CCNCc1ccc(-c2ccc3ncnc(Nc4ccc(OCc5cccc(F)c5)c(Cl)c4)c3c2)o1)c1ccccc1 | 1.65 |
| COc1cccc(-n2ncc3c(N/N=C/c4ccc(F)cc4)ncnc32)c1 | 35.5 |
| NC(=O)c1sc(-n2cnc3ccc(C(F)(F)F)cc32)cc1OCc1ccccc1Br | 1.01 |
| NS(=O)(=O)c1ccc(N/N=C2\C(=O)Nc3ccc4ncccc4c32)cc1 | 80.5 |
| c1ccc(-c2nc3n(c2-c2ccc4c(c2)OCO4)CCC3)nc1 | 1.42 |
| CCNC(=O)O[C@H]1CN[C@H](C#Cc2cc3ncnc(Nc4ccc(OCc5cccc(F)c5)c(Cl)c4)c3s2)C1 | 2.13 |
| COc1ccc(-c2cc(-c3c[nH]nc3-c3ccccn3)ccn2)cc1 | 1.79 |
| Nc1nc(-c2cccc(Cl)c2)c(-c2ccc3ncccc3n2)s1 | 2.18 |

| SMILES | inhibition [%] |
| --- | --- |
| Clc1ccc(-c2nn3ncccc3c2-c2ccnc(Nc3ccccc3)n2)cc1 | 1.32 |
| CCN1CCC(CC(=O)Nc2n[nH]c3nnc(-c4cccc(F)c4F)cc23)CC1 | 8.73 |
| CN1CCC(n2cnc(-c3ccc(F)cc3)c2-c2ccnc(N)n2)CC1 | 2 |
| CNC(=O)c1cncc(/C=C/c2ccccc2Cl)c1 | 3.2 |
| CC(C)COC(=O)c1ccc2c(c1)/C(=C/Nc1ccc(S(N)(=O)=O)cc1)C(=O)N2 | 75.5 |
| CCN(CC)S(=O)(=O)c1ccc(OC)c(Nc2ncc(-c3ccccc3)o2)c1 | 5.32 |
| COc1ccc(-c2oc3ncnc(N)c3c2-c2ccc(NC(=O)Nc3cc(C(F)(F)F)ccc3F)cc2)cc1 | 7.71 |
| COc1ccc(CNC(=O)c2ccc(-c3cc(-c4nnc(C)o4)ccc3C)cc2)cc1 | 1.37 |
| CC(C)(CO)CNC(=O)c1ccc2c(c1)/C(=N/Nc1ccc(S(N)(=O)=O)cc1)C(=O)N2 | 74.8 |
| Cc1cccc2c1NC(=O)/C2=N\Nc1ccc(S(N)(=O)=O)cc1 | 2.23 |
| Cc1ccc2c(-c3ccnc(Nc4ccccc4)n3)c(-c3ccc(F)cc3)nn2n1 | 1.56 |
| CNC(=O)c1cccc(C#Cc2cncnc2Nc2ccc(OCc3cccc(F)c3)c(Cl)c2)c1 | 2.85 |
| c1cc(-c2cnn3nc(N4CCOCC4)ccc23)nc(NC2CC2)n1 | 21.7 |
| FC(F)(F)c1cccc(-c2nn3ncccc3c2-c2ccnc(Nc3ccc4c(c3)OCCO4)n2)c1 | 3.23 |
| CC1=C(C(=O)Nc2cc(Cl)c3[nH]ncc3c2)C(c2ccc(C(F)(F)F)cc2)CC(=O)N1 (stereo not drawn) | 1.81 |
| COc1cc(N2CCN(C(C)C)CC2)ccc1Nc1nc(Nc2ccc(F)cc2C(N)=O)c2cc[nH]c2n1 | 1.85 |
| O=C(Nc1n[nH]c2cc(-c3ccc(F)cc3)ccc12)C1CC1 | 4.52 |

target: Cyclin-dependent kinase 2 (Homo sapiens) (UniProt P24941); conditions: at 0.1 µM;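 note: mean inhibition of CDK2 bound to cyclin A, from the GSK PKIS kinase inhibitor set screen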

| SMILES | inhibition [%] |
| --- | --- |
| COc1cc(/C=N/Nc2ncnc3[nH]ncc23)ccc1O | 3.26 |
| COc1cc(Nc2nccc(Nc3ccc4c(C)n[nH]c4c3)n2)cc(OC)c1OC | 0.73 |
| COc1cc2c(cc1Nc1nc(Nc3ccsc3C(N)=O)c3cc[nH]c3n1)N(C(=O)CN(C)C)CCC2(C)C | 3.04 |
| CCn1c(-c2nonc2N)nc2c(C#CC(C)(C)O)nc(OC[C@H](N)c3ccccc3)cc21 | 3.52 |
| COC(=O)Nc1nc2ccc(S(=O)(=O)c3ccc(NC(=O)Nc4cc(C(F)(F)F)ccc4F)cc3)cc2[nH]1 | 1.37 |
| N#Cc1c(NC(=O)c2ccc(F)cc2)sc2c1CCCC2 | 0.4 |
| CCn1c(-c2nonc2N)nc2c(C#CC(C)(C)O)ncc(OC3CCNCC3)c21 | 3.56 |
| CCn1c(-c2nonc2N)nc2cnc(Oc3cccc(NC(=O)c4ccc(N(C)C)cc4)c3)cc21 | 1.74 |
| Fc1cccc(COc2ccc(Nc3ncnc4sc(-c5ccco5)cc34)cc2Cl)c1 | 2.79 |
| O=S(=O)(CCNCc1ccc(-c2ccc3ncnc(Nc4ccc(OCc5cccc(F)c5)c(Cl)c4)c3c2)o1)c1ccccc1 | 2.32 |
| COc1cccc(-n2ncc3c(N/N=C/c4ccc(F)cc4)ncnc32)c1 | 10.1 |
| NC(=O)c1sc(-n2cnc3ccc(C(F)(F)F)cc32)cc1OCc1ccccc1Br | 1.25 |
| NS(=O)(=O)c1ccc(N/N=C2\C(=O)Nc3ccc4ncccc4c32)cc1 | 93.4 |
| c1ccc(-c2nc3n(c2-c2ccc4c(c2)OCO4)CCC3)nc1 | 1.58 |
| CCNC(=O)O[C@H]1CN[C@H](C#Cc2cc3ncnc(Nc4ccc(OCc5cccc(F)c5)c(Cl)c4)c3s2)C1 | 2.63 |
| COc1ccc(-c2cc(-c3c[nH]nc3-c3ccccn3)ccn2)cc1 | 1.84 |
| Nc1nc(-c2cccc(Cl)c2)c(-c2ccc3ncccc3n2)s1 | 1.23 |

| SMILES | inhibition [%] |
| --- | --- |
| Clc1ccc(-c2nn3ncccc3c2-c2ccnc(Nc3ccccc3)n2)cc1 | 1.43 |
| CCN1CCC(CC(=O)Nc2n[nH]c3nnc(-c4cccc(F)c4F)cc23)CC1 | 2.71 |
| CN1CCC(n2cnc(-c3ccc(F)cc3)c2-c2ccnc(N)n2)CC1 | 0.76 |
| CNC(=O)c1cncc(/C=C/c2ccccc2Cl)c1 | 0.6 |
| CC(C)COC(=O)c1ccc2c(c1)/C(=C/Nc1ccc(S(N)(=O)=O)cc1)C(=O)N2 | 82 |
| CCN(CC)S(=O)(=O)c1ccc(OC)c(Nc2ncc(-c3ccccc3)o2)c1 | 2.02 |
| COc1ccc(-c2oc3ncnc(N)c3c2-c2ccc(NC(=O)Nc3cc(C(F)(F)F)ccc3F)cc2)cc1 | 1.73 |
| COc1ccc(CNC(=O)c2ccc(-c3cc(-c4nnc(C)o4)ccc3C)cc2)cc1 | -2.09 |
| CC(C)(CO)CNC(=O)c1ccc2c(c1)/C(=N/Nc1ccc(S(N)(=O)=O)cc1)C(=O)N2 | 87.3 |
| Cc1cccc2c1NC(=O)/C2=N\Nc1ccc(S(N)(=O)=O)cc1 | 1.45 |
| Cc1ccc2c(-c3ccnc(Nc4ccccc4)n3)c(-c3ccc(F)cc3)nn2n1 | 2.27 |
| CNC(=O)c1cccc(C#Cc2cncnc2Nc2ccc(OCc3cccc(F)c3)c(Cl)c2)c1 | -0.2 |
| c1cc(-c2cnn3nc(N4CCOCC4)ccc23)nc(NC2CC2)n1 | 6.45 |
| FC(F)(F)c1cccc(-c2nn3ncccc3c2-c2ccnc(Nc3ccc4c(c3)OCCO4)n2)c1 | 1.29 |
| CC1=C(C(=O)Nc2cc(Cl)c3[nH]ncc3c2)C(c2ccc(C(F)(F)F)cc2)CC(=O)N1 (stereo not drawn) | -0.94 |
| COc1cc(N2CCN(C(C)C)CC2)ccc1Nc1nc(Nc2ccc(F)cc2C(N)=O)c2cc[nH]c2n1 | 2.71 |
| O=C(Nc1n[nH]c2cc(-c3ccc(F)cc3)ccc12)C1CC1 | -0.94 |
